From PubChem
CHX counter: affects cycloheximide protein synthesis inhibition readout, counter-screen. cell reporter, cycloheximide protein synthesis inhibition counterscreen. max response, %. hit rate 12% among 300,000; in the data active = max response mostly above about 13%, no sharp cut-off; inactive = mostly below about 14%; note: read at 38.3 µM for the half of the compounds with a filed dose; 0% is about no effect
MARV entry inh: Marburg virus entry inhibition; Marburg virus pseudotyped entry inhibition, cell reporter; hit rate 1.8% among 300,000; Potency, µM (titrated, usually from 37.8 µM), inactives show at the top dose activity change, negative = inhibition, hits mostly inhibitors; AID 540276; calls by dose curve; tested in HEK293 cells; note: potency is the fitted concentration of half-maximal effect; % is set by controls: 0 for no effect and ±100 for the full control effect
Shiga toxin inh: blocks Shiga toxin action in Vero cells | Vero cells, Shiga toxin protein synthesis inhibition reporter | inhibition, % at 38.7 µM | hit rate 9.2% among 290,000; in the data active = inhibition mostly above about 28%, no sharp cut-off; inactive = mostly below about 43%; note: 0% is about no effect
LASV entry inh: Lassa virus entry inhibition; Lassa virus pseudotype entry inhibition, cell reporter; Potency, µM (highest dose often 37.9 µM), without a hit: at the highest dose activity change, negative = inhibition, usual class: inhibitors; hit rate 1.2% among 300,000; calls by dose curve; tested in HEK293 cells; note: potency is the fitted concentration of half-maximal effect; % is set by controls: 0 for no effect and ±100 for the full control effect; nearly all actives have a fitted effect of over 50% in size
Vaccinia Venus: inhibitors of vaccinia virus (Venus reporter); hit rate 0.46% among 330,000; Potency, µM (doses to about 36.5 µM), inactives show top-dose activity change, negative = inhibition, actives largely listed as inhibitors; Vaccinia virus Venus reporter expression, fluorescence; AID 720580; calls by dose curve; tested in A549 cells; note: potency is the fitted concentration of half-maximal effect; % is set by controls: 0 for no effect and ±100 for the full control effect; nearly all actives have a fitted effect of over 30% in size
VACV mCherry inh: inhibitors of vaccinia virus infection (mCherry reporter signal). AID 720579. hit rate 0.63% among 310,000. Vaccinia virus mCherry reporter infection, fluorescence. Potency, µM (titrated, usually from 36.5 µM), without a hit: at the highest dose activity change, negative = inhibition, actives largely listed as inhibitors; calls by dose curve; tested in A549 cells; note: potency is the fitted concentration of half-maximal effect; % is set by controls: 0 for no effect and ±100 for the full control effect; nearly all actives have a fitted effect of over 35% in size
* hit, by the source's call; i = inactive; u = inconclusive; x = no result given; [ ] = dose if it differs, or a comment. This excerpt belongs to a sample that is enriched for hits.

SMILES	CHX counter	MARV entry inh	Shiga toxin inh	LASV entry inh	Vaccinia Venus	VACV mCherry inh
O=C(/C=C/c1ccccc1)Nc1ccc(N2CCCCC2)cc1	26*	-20%	31	8%	-25%	-5%
CN(C)C(=O)Oc1ccc(-c2cn3cc(C(F)(F)F)ccc3n2)cc1	20	-18%	41*	13%	25%	38%
CN(C)c1ccc(Nc2nc3ccccc3n3nnnc23)cc1	x	-25%[46.1 µM]	x	-3%[46.1 µM]	-9%[7.34 µM]	-8%[7.34 µM]
CCn1c(SCC(=O)Nc2nc(C)cs2)nnc1-c1ccoc1C	4	-5%	-15	-9%	x	x
COc1ccc(CN2CCN(C(=O)c3ccccc3C(=O)c3ccccc3)CC2)cc1OC	x	u	x	-2%	-11%	-21%
CC(C)(C)NCC(O)COc1ccccc1C(C)(C)C (stereo not given)	-5	u	-14	u	-15%	-1%
CCOC(=O)Cc1ccc(NC(=O)Nc2cc3c(cc2N2CCCCC2)n(C)c(=O)n3C)cc1	x	u	x	4%[46.1 µM]	13%	12%
O=C(N/N=C1\C2CN3CCN(C2)CC1(c1ccccc1)C3)c1ccc(F)cc1	23*	-3%[46.1 µM]	0	28%	-14%	-6%
c1ccc(NCc2ccncc2)cc1	1	x	3	x	x	x
COc1ccc(CNC(=O)c2ccc(N3CCCC3)c(NC(=O)NCc3ccc(C)cc3)c2)cc1	x	x	x	u	-25%	-22%
COc1ccc(-n2nc3ccc(NC(=O)c4c(OC)cccc4OC)cc3n2)cc1	36*	u	52	-15%[46.1 µM]	-24%	i
COc1ccc([C@]23Cc4ccccc4C(O2)C2=C(O3)C(=O)c3ccccc3C2=O)cc1	19*	x	i	x	x	x
C/C(=N\Nc1ncc(Cl)cc1Cl)c1ccc2c(c1)OCO2	13	x	58	x	-5%	u
COc1cccc(CN2CCN(S(=O)(=O)c3ccc(Cl)s3)CC2)c1	13*	u	32	3%	-19%	-2%
COC(=O)C(NS(N)(=O)=O)C(C)C (stereo not given)	-7	x	-17	x	x	x
COc1ccc(C(=O)NNC(=O)C(=O)Nc2ccc(C)cc2)cc1	4	7%[46.1 µM]	7	3%	-11%	-16%
O=C(NCc1nnc2n1CCN(Cc1cc3c(cc1Cl)OCO3)CC2)c1cccc(F)c1	x	x	x	x	-24%	-6%
CC(=Nc1cccc(O)c1)c1sc2ccccc2c1O	55*	10%	111*	8%	-4%	i
CC(=O)Oc1ccc(-c2nc3ccccc3c(=O)o2)cc1	4	x	-4	x	x	x
O=C(N/N=C/C=C/c1ccccc1[N+](=O)[O-])c1cccnc1	6	u	14	-2%	-2%	-2%
CN(C)S(=O)(=O)c1ccc(Nc2ccc(-c3ccc4c(c3)OCCO4)nn2)cc1	-2	22%	25	3%	0%	12%
Clc1ccc2c(SCC3CO3)c3ccccc3nc2c1 (stereo not given)	x	u	x	20µM*	u	i
Cc1cc(O)cc2c(=O)c3ccccc3sc12	42*	-1%[46.1 µM]	131*	4%	-9%	-17%
Cc1cccc(S(=O)(=O)Nc2ccc(-c3cn4ccccc4n3)cc2)c1	13*	-2%	18	u	-16%	i
CC(C)Oc1cccc(C(=O)C2CCCN(C(=O)CCc3cnn(C)c3)C2)c1 (stereo not given)	52*	-27%	66*	-26%	-17%	-6%
SMILES	CHX counter	MARV entry inh	Shiga toxin inh	LASV entry inh	Vaccinia Venus	VACV mCherry inh
Cc1nc2cc(-c3ccccc3)ccc2o1	32*	u	86*	0%	3%	-10%
COc1ccc(-c2csc(N3CCN(C(=O)c4ccccc4)CC3)n2)cc1	-2	u	13	-13%	x	x
COc1ccc(C2CC(=O)c3ccccc3O2)cc1 (stereo not given)	41*	44%	25	24%	-8%	i
COc1ccc(CCn2cc3c(c2-c2ccccc2Br)c(=O)n(C)c(=O)n3C)cc1OC	x	u	x	0%[46.1 µM]	4%	-4%
Cc1cc(C)cc(N2Cc3ccccc3C2)c1	-4	-5%	-2	x	-7%	13%
Cc1nnc(NCc2cccc(Cl)c2)c2ccccc12	-4	-9%[46.1 µM]	-12	3%	-17%	-27%
CCCCCN1N=C(C)CC1=O	2	-13%[46.1 µM]	-1	2µM*	-5%	i
CCCC12CN3CCN(CC(C3)/C1=N\NC(=O)c1ccccc1N)C2	25*	u	38*	-1%	2%	-14%
O=C(CCCn1c(=O)c2cccn2c2cccnc21)Nc1ccccc1Br	x	x	x	16%[46.1 µM]	-7%	-13%
COc1ccc(C(=O)c2sc(Nc3cccc(OC)c3)c(C(=O)Nc3cccc(C)c3C)c2N)cc1	1	21µM*	-14	u	x	x
Cc1occc1C(=O)Nc1ccccc1	28*	x	33*	x	x	x
CCOc1ccc(CCNC(=O)c2cc3sccc3n2C)cc1OCC	1	7.1µM*	10	-26%	-13%	-21%
Cc1ccc(C2=NN3C(C(=O)c4ccccc4)Oc4ccccc4C3C2)cc1 (stereo not given)	34*	-2%	86*	-10%	x	x
CC(C)(C)c1ccc(-n2ncc3c2CCCC3NC(=O)c2cnccn2)cc1 (stereo not given)	30*	u	73*	u	-21%	u
Nc1nnc(-c2ccc(F)cc2)s1	11	0%	11	-14%	x	x
Clc1ccc(-c2nnc(CNC3CC3)o2)cc1	21*	12%	23	12%	x	x
COc1cccc(C(=O)Nc2cccc(SC)c2)c1	19*	u	63*	-1%	-8%	x
c1ccc2nc(N3CCOCC3)c(N3CCOCC3)nc2c1	-1	-4%	-13	8%	-15%	i
Cc1ccc(NC(=O)COC(=O)c2ccccc2OCC(=O)Nc2ccc(Br)cc2)c(C)c1	x	x	x	x	-7%	-12%
Cc1cc(N2CCN(C)CC2)nc2ccc(NC(=S)NCCCN3CCc4ccccc4C3)cc12	-8	4µM*	-11	u	-27%	-26%
CCCCOC(=O)c1ccc(NC(=O)c2c(OC)cccc2OC)cc1	1	2%	21	u	x	x
CCCSc1ccc(C(=O)Nc2ccc(Cl)cc2)cn1	28*	u	43	u	-23%	-12%
COc1cnc(-c2ccccn2)nc1Oc1ccccc1	1	u	-4	6%	1%	-12%
NC1(C#Cc2ccc3c(=O)c4ccccc4sc3c2)CCCCC1	x	x	x	x	-30%	-22%
Cc1cccnc1NC(=O)c1cccc(S(=O)(=O)N2CCCc3ccccc32)c1	26*	-9%	19	-15%	-24%	-2%
COCCCNC(=S)N/N=C/c1ccc(O)cc1O	12	17%[14.2 µM]	32	-16%	-11%	u
CCOc1ccc(NC(=O)C2=C(C)C(=O)OC23CCC(C)CC3)cc1 (stereo not given)	-5	-1%[46.1 µM]	2	19%[46.1 µM]	-8%	-3%
CCCc1ccc(C(=O)/C=C/N(C)C)cc1	14*	u	42*	u	-17%	-4%
O=C1OCc2cc(-n3cccc3)ccc21	17*	u	28	5%	-15%	0%
